In the supplement of paper PMC10849652:
About 7,900 targets were measured; listed, in parts, are those with a hit and a random draw of the rest. About 0.6% of all pairs of compound and target were hits.

How the values were obtained:
Experiment in all cases: log2 fold change, soluble protein after heating vs DMSO (PISA); higher = thermal stabilisation; K562 cells, 10 uM, 30 min; active = over 0.2 and 3.5 SD of the protein, either way, in both replicates (recomputed)
saracatinib = compound: CN1CCN(CCOc2cc(OC3CCOCC3)c3c(Nc4c(Cl)ccc5c4OCO5)ncnc3c2)CC1 [saracatinib]
Summary of the method: (§1)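 K562 cells at 2×10^6 cells/mL were exposed to 10 μM compound for 30 min, then aliquots were heated for 3 min across 48°C-58°C, pooled, and extracted in PBS containing 0.5% NP-40 at 4°C. The supernatant after 21,000xg for 90 min was taken as soluble protein and measured by TMTpro 16plex LC-MS/MS with channel sums equalised. Thermal stability is reported relative to control samples, with values from duplicates. Fold changes are given on a log2 scale.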

sotrastaurin = compound: CN1CCN(c2nc(C3=C(c4c[nH]c5ccccc45)C(=O)NC3=O)c3ccccc3n2)CC1 [sotrastaurin]
Summary of the method: as §1

alvocidib = compound: CN1CC[C@H](c2c(O)cc(O)c3c(=O)cc(-c4ccccc4Cl)oc23)[C@H](O)C1 [alvocidib]
Summary of the method: as §1

Tubastatin A = compound: CN1CCc2c(c3ccccc3n2Cc2ccc(C(=O)NO)cc2)C1 [Tubastatin A]
Summary of the method: as §1

[1] = compound: CNC(=O)C1=CC=CC=C1NC2=NC(=NC=C2Cl)NC3=C(C=C(C=C3)N4CCOCC4)OC
Summary of the method: as §1

defactinib = compound: CNC(=O)c1ccc(Nc2ncc(C(F)(F)F)c(NCc3nccnc3N(C)S(C)(=O)=O)n2)cc1 [defactinib]
Summary of the method: as §1

rucaparib = compound: CNCc1ccc(-c2[nH]c3cc(F)cc4c3c2CCNC4=O)cc1 [rucaparib]
Summary of the method: as §1

[2] = compound: CNc1nc(-c2ccc3c(N)n[nH]c3c2)cc(N2C[C@@H](C(=O)NC3CCCCC3)CC[C@H]2C)n1
Summary of the method: as §1

encorafenib = compound: COC(=O)N[C@@H](C)CNc1nccc(-c2cn(C(C)C)nc2-c2cc(Cl)cc(NS(C)(=O)=O)c2F)n1 [encorafenib]
Summary of the method: as §1

[3] = compound: COC(=O)[C@H](CCSC)NC(=O)C1=C(C=C(C=C1)NC[C@H](CS)N)C2=CC=CC=C2
Summary of the method: as §1

[4] = compound: COC1=CC=C(C=C1)CN2C=CC3=C2C=C(C=C3)C(=O)NO
Summary of the method: as §1

filanesib = compound: CON(C)C(=O)N1N=C(c2cc(F)ccc2F)S[C@@]1(CCCN)c1ccccc1 [filanesib]
Summary of the method: as §1

zotarolimus = compound: CO[C@H]1C[C@@H]2CC[C@@H](C)[C@@](O)(O2)C(=O)C(=O)N2CCCC[C@H]2C(=O)O[C@H]([C@H](C)C[C@@H]2CC[C@H](n3cnnn3)[C@H](OC)C2)CC(=O)[C@H](C)/C=C(\C)[C@@H](O)[C@@H](OC)C(=O)[C@H](C)C[C@H](C)/C=C/C=C/C=C/1C [zotarolimus]
Summary of the method: as §1

idasanutlin = compound: COc1cc(C(=O)O)ccc1NC(=O)[C@@H]1N[C@@H](CC(C)(C)C)[C@](C#N)(c2ccc(Cl)cc2F)[C@H]1c1cccc(Cl)c1F [idasanutlin]
Summary of the method: as §1

alisertib = compound: COc1cc(Nc2ncc3c(n2)-c2ccc(Cl)cc2C(c2c(F)cccc2OC)=NC3)ccc1C(=O)O [alisertib]
Summary of the method: as §1

[5] = compound: COc1cc2nc(-c3cc(F)ccc3O)nc(N[C@@H]3CNC[C@H]3C(C)(C)O)c2cc1OC
Summary of the method: as §1

gefitinib = compound: COc1cc2ncnc(Nc3ccc(F)c(Cl)c3)c2cc1OCCCN1CCOCC1 [gefitinib]
Summary of the method: as §1

[6] = compound: COc1cccc2cc(-c3nc([C@H]4CC[C@H](C(=O)O)CC4)n4ncnc(N)c34)[nH]c12
Summary of the method: as §1

lapatinib = compound: CS(=O)(=O)CCNCc1ccc(-c2ccc3ncnc(Nc4ccc(OCc5cccc(F)c5)c(Cl)c4)c3c2)o1 [lapatinib]
Summary of the method: as §1

pictilisib = compound: CS(=O)(=O)N1CCN(Cc2cc3nc(-c4cccc5[nH]ncc45)nc(N4CCOCC4)c3s2)CC1 [pictilisib]
Summary of the method: as §1

Measured: log2 fold change

KPNB1 (UniProt Q14974)
UniProt Q14974, sequence (Q14974 whole entry, looked up): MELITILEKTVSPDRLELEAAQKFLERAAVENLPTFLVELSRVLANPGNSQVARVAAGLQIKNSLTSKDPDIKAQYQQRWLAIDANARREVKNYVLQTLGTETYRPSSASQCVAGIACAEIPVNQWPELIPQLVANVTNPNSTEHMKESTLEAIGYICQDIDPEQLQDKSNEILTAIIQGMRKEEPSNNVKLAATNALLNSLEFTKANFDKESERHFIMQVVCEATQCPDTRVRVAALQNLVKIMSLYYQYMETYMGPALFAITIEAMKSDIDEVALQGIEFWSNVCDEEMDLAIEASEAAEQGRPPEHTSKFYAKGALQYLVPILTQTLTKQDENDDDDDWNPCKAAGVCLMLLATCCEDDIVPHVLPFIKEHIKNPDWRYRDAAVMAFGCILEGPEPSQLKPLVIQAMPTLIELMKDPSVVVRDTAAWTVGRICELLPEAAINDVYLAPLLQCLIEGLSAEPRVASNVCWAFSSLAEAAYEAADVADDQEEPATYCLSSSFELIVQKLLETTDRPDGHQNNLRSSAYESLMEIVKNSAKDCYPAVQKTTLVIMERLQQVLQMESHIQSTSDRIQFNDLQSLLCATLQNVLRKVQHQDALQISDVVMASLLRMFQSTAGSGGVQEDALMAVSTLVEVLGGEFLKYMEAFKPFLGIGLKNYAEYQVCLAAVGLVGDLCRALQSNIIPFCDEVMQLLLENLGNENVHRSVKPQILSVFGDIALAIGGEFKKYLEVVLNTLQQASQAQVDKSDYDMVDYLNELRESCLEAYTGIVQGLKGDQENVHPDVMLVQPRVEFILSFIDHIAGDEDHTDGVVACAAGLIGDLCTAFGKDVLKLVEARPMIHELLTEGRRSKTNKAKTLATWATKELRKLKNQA
inactive: saracatinib -0.076 | sotrastaurin -0.21 | alvocidib -0.01 | Tubastatin A 0.031 | [1] 0.043 | defactinib -0.039 | rucaparib 0.126 | [2] 0.032 | encorafenib 0.201 | [3] -0.063 | [4] 0.033 | filanesib -0.024 | zotarolimus 0.052 | idasanutlin -0.048 | alisertib -0.07 | [5] -0.065 | gefitinib -0.063 | [6] -0.076 | lapatinib -0.001 | pictilisib -0.032

MED16 (UniProt Q9Y2X0)
UniProt Q9Y2X0, sequence (Q9Y2X0 whole entry, looked up): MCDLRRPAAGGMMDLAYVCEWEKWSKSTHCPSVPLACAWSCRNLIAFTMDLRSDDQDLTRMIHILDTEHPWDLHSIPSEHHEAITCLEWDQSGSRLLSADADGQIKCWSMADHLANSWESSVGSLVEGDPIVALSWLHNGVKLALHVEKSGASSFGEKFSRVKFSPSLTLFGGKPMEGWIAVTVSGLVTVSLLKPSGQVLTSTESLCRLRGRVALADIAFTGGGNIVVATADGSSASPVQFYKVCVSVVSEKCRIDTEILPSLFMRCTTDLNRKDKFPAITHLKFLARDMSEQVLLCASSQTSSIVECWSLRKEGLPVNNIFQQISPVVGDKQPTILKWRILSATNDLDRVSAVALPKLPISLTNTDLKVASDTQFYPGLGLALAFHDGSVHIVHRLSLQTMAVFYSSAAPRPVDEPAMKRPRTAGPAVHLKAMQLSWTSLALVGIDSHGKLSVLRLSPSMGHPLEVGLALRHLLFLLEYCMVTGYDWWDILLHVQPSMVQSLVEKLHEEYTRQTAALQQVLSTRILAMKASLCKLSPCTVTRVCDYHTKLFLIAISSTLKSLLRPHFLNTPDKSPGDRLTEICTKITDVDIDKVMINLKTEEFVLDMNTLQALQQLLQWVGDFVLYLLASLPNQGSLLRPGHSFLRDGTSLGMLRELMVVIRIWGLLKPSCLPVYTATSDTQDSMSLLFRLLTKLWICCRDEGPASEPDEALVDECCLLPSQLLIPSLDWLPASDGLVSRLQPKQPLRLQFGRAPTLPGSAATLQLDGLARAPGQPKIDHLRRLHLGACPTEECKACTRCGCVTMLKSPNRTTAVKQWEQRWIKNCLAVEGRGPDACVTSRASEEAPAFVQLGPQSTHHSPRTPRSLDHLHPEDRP
inactive: saracatinib -0.006 | sotrastaurin -0.044 | alvocidib -0.236 | Tubastatin A -0.098 | [1] 0.074 | defactinib -0.009 | rucaparib -0.004 | [2] 0.043 | encorafenib -0.025 | [3] -0.052 | [4] -0.032 | filanesib 0.062 | zotarolimus -0.029 | idasanutlin 0.144 | alisertib -0.024 | [5] -0.063 | gefitinib 0.016 | [6] 0.005 | lapatinib 0.064 | pictilisib 0.011

LONP2 (UniProt Q86WA8)
UniProt Q86WA8, sequence (Q86WA8 whole entry, looked up): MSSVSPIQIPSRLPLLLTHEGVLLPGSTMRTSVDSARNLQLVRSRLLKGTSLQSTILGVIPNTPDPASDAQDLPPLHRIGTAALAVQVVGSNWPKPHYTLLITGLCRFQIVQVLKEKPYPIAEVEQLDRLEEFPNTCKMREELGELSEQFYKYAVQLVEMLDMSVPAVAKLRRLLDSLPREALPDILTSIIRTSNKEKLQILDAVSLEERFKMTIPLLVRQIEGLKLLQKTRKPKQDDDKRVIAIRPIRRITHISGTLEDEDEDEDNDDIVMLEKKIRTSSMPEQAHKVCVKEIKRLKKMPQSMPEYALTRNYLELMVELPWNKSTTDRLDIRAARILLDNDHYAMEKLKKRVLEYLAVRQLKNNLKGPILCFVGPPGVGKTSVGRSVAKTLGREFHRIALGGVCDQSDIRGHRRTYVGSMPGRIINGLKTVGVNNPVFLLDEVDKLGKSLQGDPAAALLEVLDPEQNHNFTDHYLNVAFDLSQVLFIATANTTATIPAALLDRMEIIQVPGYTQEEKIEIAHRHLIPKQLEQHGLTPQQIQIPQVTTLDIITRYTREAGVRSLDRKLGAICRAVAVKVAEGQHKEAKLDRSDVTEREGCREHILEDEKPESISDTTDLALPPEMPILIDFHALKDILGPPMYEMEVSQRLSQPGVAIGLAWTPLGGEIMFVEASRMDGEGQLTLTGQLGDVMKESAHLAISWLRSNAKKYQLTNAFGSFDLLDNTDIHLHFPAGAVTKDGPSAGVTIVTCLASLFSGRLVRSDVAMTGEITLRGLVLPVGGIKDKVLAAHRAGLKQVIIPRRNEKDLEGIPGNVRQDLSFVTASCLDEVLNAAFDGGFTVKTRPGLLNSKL
inactive: saracatinib 0.006 | sotrastaurin 0.003 | alvocidib -0.029 | Tubastatin A 0.135 | [1] 0 | defactinib -0.12 | rucaparib 0.067 | [2] -0.079 | encorafenib 0.13 | [3] 0.007 | [4] -0.002 | filanesib -0.019 | zotarolimus -0.02 | idasanutlin -0.177 | alisertib -0.115 | [5] 0.375 | gefitinib 0.129 | [6] 0.015 | lapatinib 0.1 | pictilisib -0.041

KEAP1 (UniProt Q14145)
UniProt Q14145, sequence (Q14145 whole entry, looked up): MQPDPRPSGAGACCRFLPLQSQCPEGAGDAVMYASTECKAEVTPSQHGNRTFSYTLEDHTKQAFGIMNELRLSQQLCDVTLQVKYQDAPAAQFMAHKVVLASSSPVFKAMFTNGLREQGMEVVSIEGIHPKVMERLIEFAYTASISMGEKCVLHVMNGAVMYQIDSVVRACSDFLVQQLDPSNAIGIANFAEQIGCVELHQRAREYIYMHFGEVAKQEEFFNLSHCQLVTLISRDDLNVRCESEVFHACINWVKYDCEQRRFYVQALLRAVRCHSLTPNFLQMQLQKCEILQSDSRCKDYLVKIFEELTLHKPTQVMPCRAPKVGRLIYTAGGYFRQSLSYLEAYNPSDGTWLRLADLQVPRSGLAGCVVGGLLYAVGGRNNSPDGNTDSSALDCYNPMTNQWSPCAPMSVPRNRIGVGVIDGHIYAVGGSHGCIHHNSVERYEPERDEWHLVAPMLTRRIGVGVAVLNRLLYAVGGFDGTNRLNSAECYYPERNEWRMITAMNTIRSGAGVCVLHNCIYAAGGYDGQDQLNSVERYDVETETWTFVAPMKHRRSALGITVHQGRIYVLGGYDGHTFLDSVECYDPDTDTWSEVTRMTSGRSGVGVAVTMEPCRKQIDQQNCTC
inactive: saracatinib -0.009 | sotrastaurin -0.119 | alvocidib 0.02 | Tubastatin A -0.035 | [1] 0.054 | defactinib -0.045 | rucaparib 0.116 | [2] -0.015 | encorafenib 0.059 | [3] -0.003 | [4] 0.005 | filanesib 0.028 | zotarolimus 0.036 | idasanutlin -0.019 | alisertib -0.018 | [5] 0.005 | gefitinib 0.03 | [6] -0.066 | lapatinib 0.007 | pictilisib -0.02

MAPKAPK3 (UniProt Q16644)
UniProt Q16644, sequence (Q16644 whole entry, looked up): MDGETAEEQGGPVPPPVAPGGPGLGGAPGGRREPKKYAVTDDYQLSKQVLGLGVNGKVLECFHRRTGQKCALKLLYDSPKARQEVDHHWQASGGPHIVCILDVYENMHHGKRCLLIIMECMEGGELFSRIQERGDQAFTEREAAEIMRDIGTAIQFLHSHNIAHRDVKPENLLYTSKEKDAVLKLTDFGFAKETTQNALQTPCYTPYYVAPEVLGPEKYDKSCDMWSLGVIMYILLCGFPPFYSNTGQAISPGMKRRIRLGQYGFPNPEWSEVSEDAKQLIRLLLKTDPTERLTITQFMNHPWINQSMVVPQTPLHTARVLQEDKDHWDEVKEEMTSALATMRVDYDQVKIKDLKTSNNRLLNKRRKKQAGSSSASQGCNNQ
inactive: saracatinib 0.134 | sotrastaurin -0.117 | alvocidib 0.011 | Tubastatin A -0.077 | [1] 0.117 | defactinib -0.051 | rucaparib -0.023 | [2] 0.011 | encorafenib 0.106 | [3] -0.01 | [4] -0.146 | filanesib 0 | zotarolimus -0.034 | idasanutlin -0.088 | alisertib 0.018 | [5] 0.037 | gefitinib 0.27 | [6] 0.01 | lapatinib -0.065 | pictilisib 0.039

KDM3B (UniProt Q7LBC6)
inactive: saracatinib 0.01 | sotrastaurin -0.089 | alvocidib -0.091 | Tubastatin A -0.01 | [1] 0.072 | defactinib -0.161 | rucaparib -0.058 | [2] -0.093 | encorafenib 0.054 | [3] -0.029 | [4] 0.01 | filanesib 0.001 | zotarolimus 0.033 | idasanutlin -0.026 | alisertib 0.021 | [5] 0.065 | gefitinib 0.008 | [6] -0.029 | lapatinib -0.014 | pictilisib 0.012

IMMT isoform 4 (UniProt Q16891)
UniProt Q16891, sequence (Q16891 whole entry, looked up): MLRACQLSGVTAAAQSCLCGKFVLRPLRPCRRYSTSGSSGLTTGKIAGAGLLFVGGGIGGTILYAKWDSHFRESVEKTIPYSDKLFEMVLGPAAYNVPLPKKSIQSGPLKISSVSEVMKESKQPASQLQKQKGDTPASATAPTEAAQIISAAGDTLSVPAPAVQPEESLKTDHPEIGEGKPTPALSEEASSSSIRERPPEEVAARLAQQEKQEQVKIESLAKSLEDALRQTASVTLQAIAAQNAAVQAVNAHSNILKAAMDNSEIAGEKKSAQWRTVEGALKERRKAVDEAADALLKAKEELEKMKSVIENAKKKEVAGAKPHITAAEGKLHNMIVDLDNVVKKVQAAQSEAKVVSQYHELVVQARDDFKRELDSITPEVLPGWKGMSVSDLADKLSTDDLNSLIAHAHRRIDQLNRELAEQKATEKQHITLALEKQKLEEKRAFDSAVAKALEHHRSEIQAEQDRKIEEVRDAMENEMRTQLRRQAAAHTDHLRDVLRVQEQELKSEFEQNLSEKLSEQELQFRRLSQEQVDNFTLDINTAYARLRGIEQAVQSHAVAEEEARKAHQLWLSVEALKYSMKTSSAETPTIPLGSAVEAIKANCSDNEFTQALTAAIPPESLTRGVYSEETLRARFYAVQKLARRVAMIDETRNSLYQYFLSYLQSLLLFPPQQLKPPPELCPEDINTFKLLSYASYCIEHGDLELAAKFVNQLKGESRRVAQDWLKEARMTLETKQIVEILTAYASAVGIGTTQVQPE
inactive: saracatinib -0.012 | sotrastaurin -0.002 | alvocidib -0.009 | Tubastatin A -0.033 | [1] -0.014 | defactinib -0.012 | rucaparib -0.055 | [2] -0.007 | encorafenib 0.012 | [3] 0.002 | [4] -0.008 | filanesib -0.122 | zotarolimus -0.007 | idasanutlin -0.082 | alisertib -0.049 | [5] -0.146 | gefitinib -0.005 | [6] 0.013 | lapatinib -0.047 | pictilisib 0.005

LSR (UniProt Q86X29)
UniProt Q86X29, sequence (Q86X29 whole entry, looked up): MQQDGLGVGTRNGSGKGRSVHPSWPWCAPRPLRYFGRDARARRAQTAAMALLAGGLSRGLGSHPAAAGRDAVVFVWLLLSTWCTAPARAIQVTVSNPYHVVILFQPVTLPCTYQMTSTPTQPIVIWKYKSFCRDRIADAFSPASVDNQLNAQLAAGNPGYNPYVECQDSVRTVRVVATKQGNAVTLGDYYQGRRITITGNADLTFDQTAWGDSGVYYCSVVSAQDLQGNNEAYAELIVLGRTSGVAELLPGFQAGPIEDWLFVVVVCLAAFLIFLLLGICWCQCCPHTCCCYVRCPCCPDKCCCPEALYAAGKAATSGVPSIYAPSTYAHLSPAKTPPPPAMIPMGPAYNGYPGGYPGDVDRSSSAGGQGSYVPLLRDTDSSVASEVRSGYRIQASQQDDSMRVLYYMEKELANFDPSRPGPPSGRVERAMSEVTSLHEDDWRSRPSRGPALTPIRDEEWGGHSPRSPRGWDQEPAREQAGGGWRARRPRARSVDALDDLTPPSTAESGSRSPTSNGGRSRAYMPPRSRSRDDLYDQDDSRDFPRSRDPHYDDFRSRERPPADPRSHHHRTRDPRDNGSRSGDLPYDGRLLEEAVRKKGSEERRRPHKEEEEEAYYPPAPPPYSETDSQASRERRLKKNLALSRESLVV
inactive: saracatinib -0.003 | sotrastaurin 0.023 | alvocidib -0.018 | Tubastatin A 0.012 | [1] -0.074 | defactinib -0.053 | rucaparib -0.023 | [2] 0.095 | encorafenib 0.042 | [3] 0.031 | [4] 0.107 | filanesib 0.116 | zotarolimus -0.011 | idasanutlin -0.022 | alisertib -0.122 | [5] 0.027 | gefitinib 0.021 | [6] 0.033 | lapatinib -0.056 | pictilisib 0.121
